Results from PubChem BioAssay AID720554 (ICCB-Longwood Screening Facility, Harvard Medical School, 2013).
In all, about 12,000 compounds went through this assay and about 45 (0.4%) were called active. Rule as the data show it: active = inhibition mostly above about 83% (no sharp cut-off); inactive = mostly below about 52%. The entries come from a sample that favours actives as a whole.

Tests used:
[1] = BmaI1 acyl-homoserine lactone synthase inhibition – biochemical, fluorescence intensity, with counterscreen (AID 720554); conditions: BmaI1 enzyme assay, measured here: counterscreen fluorescence % control, concentration not given here
[2] = system: acyl-homoserine lactone synthase BmaI1 (Burkholderia mallei ATCC 23344); test: as above; conditions: BmaI1 enzyme assay, stronger effect = higher value, concentration not given here

| Structure (SMILES) | inhibition [1] | inhibition [2] |
| --- | --- | --- |
| Cc1csc(=O)n1CN1CCN(C(=O)C2COc3ccccc3O2)CC1 (stereo not drawn) | 7.5% | 17.5% (inactive) |
| FC(F)(F)c1cnc(NNC(=S)NCC2CCCO2)c(Cl)c1 (stereo not drawn) | -1% | 51.5% (inactive) |
| Cc1c(CN2CC=C(c3ccccc3)CC2)c(=O)n(-c2ccccc2)n1C | -2.5% | 9% (inactive) |
| CCOc1ccccc1NC(=O)CSc1nc(O)cc(=O)n1C1CCCC1 | 5.5% | 7.5% (inactive) |
| CCN(CC)C(=S)SCc1ncc(-c2ccccc2)o1 | 3.5% | 13% (inactive) |
| O=C(OC(c1ccccc1)c1ccccc1)c1ccncc1 | 14% | 14% (inactive) |
| CNC(C)c1ccccc1 (stereo not drawn) | -4.5% | -1.5% (inactive) |
| COc1ccc2nc(NC(=O)c3ccco3)sc2c1 | 14.5% | 19% (inactive) |
| CCOc1ccc(/C=N/N2C(=O)NC(C)(CC)C2=O)c(O)c1 (stereo not drawn) | -4.5% | 0.5% (inactive) |
| CC(OC(=O)c1ccc(NS(=O)(=O)c2cccs2)cc1)c1nc2scc(-c3cccs3)c2c(=O)[nH]1 (stereo not drawn) | 8.5% | 15.5% (inactive) |
| N/C(Cc1nc2ccccc2[nH]1)=N\O | 2% | 24% (inactive) |
| NC(=O)c1ccc(-c2ccccc2)o1 | 40% | 20% (inactive) |
| O=C1NC(c2cccc(O)c2O)Nc2sc3c(c21)CCC3 (stereo not drawn) | 19% | 83% (active) |
| O=C(CSc1nc2ccccc2c(=O)n1C1CCCC1)Nc1ccc2c(c1)OCCO2 | 6% | 28% (inactive) |
| COC(=O)c1cnc(N)s1 | 5% | 17% (inactive) |
| CN=c1scc(-c2ccccc2)n1/N=C/c1ccsc1 | -7% | 6% (inactive) |
| Cc1cc(C)n(-c2ccc(C(=O)OCC(=O)NCC3CCCO3)cc2)n1 (stereo not drawn) | 9% | 8% (inactive) |
| CN1CCN(C(c2ccccn2)c2c(-c3ccccc3)n(O)c3ccccc23)CC1 (stereo not drawn) | 17% | 105% (active) |
| O=S(=O)(c1ccc2oc(=S)n(CN3CCOCC3)c2c1)N1CCOCC1 | 4% | 99.5% (active) |
| Cc1cc(C(=O)Cn2cc(C(F)(F)F)ccc2=O)c(C)n1Cc1ccco1 | 1% | 3% (inactive) |
| COc1ccc2c(Cl)c(-c3nnc4n3CCC4)sc2c1 | -3.5% | 6.5% (inactive) |
| Cn1c(Cc2nnc3n2-c2ccccc2SC3)nc2ccccc21 | -1% | 28.5% (inactive) |
| Cc1nn(-c2ccccc2)c2c1CC(C#N)(c1ccccn1)C1CCCN21 (stereo not drawn) | 3% | 10% (inactive) |

| Structure (SMILES) | inhibition [1] | inhibition [2] |
| --- | --- | --- |
| c1cc2n[nH]nc2cn1 | -4% | 12% (inactive) |
| CCCn1c(CCC(=O)N(C)c2ccccc2)nc2cc(S(=O)(=O)N3CCCC3)ccc21 | -2.5% | 37% (inactive) |
| N[C@@H](C(=O)N[C@@H]1C(=O)N2C(C(=O)O)=C(Cl)CS[C@H]12)c1ccccc1 | 4.5% | 5% (inactive) |
| Fc1ccccc1NC(=S)N/N=C/c1cn(-c2ccccc2)nc1-c1cc2ccccc2o1 | 2.5% | 6% (inactive) |
| CC1=C(C(=O)O)N2C(=O)[C@@H](NC(=O)[C@H](N)c3ccccc3)[C@H]2SC1 | 7.5% | -7% (inactive) |
| CC1(C)C(=O)Nc2ccccc2N1C(=O)CSc1ncnc2ccccc12 | 10.5% | 18.5% (inactive) |
| Cc1ccccc1N1C(=O)C=CC1=O | 4% | 82% (active) |
| O=C(COc1ccccc1C(=O)NCc1ccccc1)Nc1cccc2nsnc12 | 0% | 12% (inactive) |
| COc1ccc(OCC(=O)N2CC(C)CC(C)C2)cc1 (stereo not drawn) | -8% | 7% (inactive) |
| CCN(C(=O)C(C)Sc1nc(C)cs1)c1ccccc1 (stereo not drawn) | 3.5% | 14.5% (inactive) |
| COC(=O)C(C)Sc1ncnc2sc(C)c(C)c12 (stereo not drawn) | 7% | 13% (inactive) |
| CN1/C(=C\C=N\NC(N)=S)C(C)(C)c2ccccc21 | 29% | 85% (active) |
| CN1/C(=C2\C=NN(C)P2(=S)N2CCCC2)C(C)(C)c2ccccc21 (stereo not drawn) | 10% | 15% (inactive) |
| Oc1c(C(c2cccnc2)N2CCCCC2)ccc2cccnc12 (stereo not drawn) | -53.5% | -20.5% (inactive) |
| Nc1ccc(S(=O)(=O)CCSS(=O)(=O)c2ccc(N)cc2)cc1 | 0.5% | 88% (active) |
| CCN(C(=O)Cn1ncc(Cl)c(Cl)c1=O)C1CCS(=O)(=O)C1 (stereo not drawn) | 6% | 12% (inactive) |
| COC(=O)c1c(C)[nH]c(=O)[nH]c1=S | 1.5% | -6.5% (inactive) |
| Cc1ccc(-c2csc(NC(=O)C3(c4ccccc4)CC3)n2)s1 | 20% | 20% (inactive) |
| CCc1ccc(C2=Nn3c(nnc3-c3cccc(S(=O)(=O)N(CC)CC)c3)SC2)cc1 | 3% | 21% (inactive) |
| Cn1c(=S)[nH]c2ccccc21 | 5% | 51.5% (inactive) |
| O=S(=O)(NNC1=NCCCCC1)c1ccccc1 | 28.5% | 63.5% (inactive) |
| Nc1nc2cc(S(=O)(=O)N3CCOCC3)ccc2o1 | -5.5% | 2.5% (inactive) |
| CC(C)CNCC(=O)Nc1ccc(S(N)(=O)=O)cc1 | -1.5% | 6.5% (inactive) |

| Structure (SMILES) | inhibition [1] | inhibition [2] |
| --- | --- | --- |
| Cn1c(Cc2cccs2)nnc1SCC(=O)N1CCNC1=O | 2.5% | 15% (inactive) |
| COc1ccc(C(=O)Nc2nccs2)c(F)c1 | 6.5% | 9.5% (inactive) |
| O=C1c2ccccc2S(=O)(=O)N1Cc1cc(=O)[nH]c(=O)[nH]1 | -2.5% | -1% (inactive) |
| COP1(=S)/C(=C2/N(C)c3ccccc3C2(C)C)C=NN1C (stereo not drawn) | 6% | 88% (active) |
| Cc1ccccc1-n1cc[nH]c1=S | 4.5% | 23.5% (inactive) |
| CCn1c(=O)c(=O)[nH]c2cc(C(=O)Nc3ccccc3N3CCOCC3)ccc21 | 19.5% | 16.5% (inactive) |
| O=C(CCc1nc2ccccc2c(=O)[nH]1)Nc1ccccc1C(=O)NC1CC1 | 5.5% | 13.5% (inactive) |
| CN1/C(=C\C=N\NC(=O)c2cccnc2)C(C)(C)c2ccccc21 | 7% | 43% (inactive) |
| Cc1nc(N2CCCCC2)sc1C1Sc2ccccc2NC1=O (stereo not drawn) | -5% | -2.5% (inactive) |
| COc1ccc(Br)cc1CN(C)CN1C(=O)C2CC=CCC2C1=O (stereo not drawn) | 10.5% | 3.5% (inactive) |
| Oc1c(C(Nc2ccccn2)c2cccnc2)ccc2cccnc12 (stereo not drawn) | -15% | 14% (inactive) |
| Cc1ccc(NC(=O)Nc2ccc(N(C)C)cc2)cc1 | 3.5% | 98.5% (active) |
| Cc1ccc(C2=NN(C(=O)CSc3ccc4c(c3)OCCO4)C(c3ccco3)C2)cc1 (stereo not drawn) | 0% | 7.5% (inactive) |
| CC(=O)Nc1ccc(/C=N/n2cc(-c3ccccc3)[nH]c2=S)cc1 | 13.5% | 90% (active) |
| Cc1nc2ccc(NC(=O)C3CCCC3)cc2s1 | 12.5% | 14% (inactive) |
| CN(C(=O)c1ccco1)C1(c2ccccc2Cl)CCCCC1=O (stereo not drawn) | 5.5% | 9.5% (inactive) |
| COC(=O)C1=NC=CN2CCS(=O)(=O)N=C12 | 9.5% | 7% (inactive) |
| Cc1cc(C(=O)CSc2ccccn2)c(C)n1Cc1cccs1 | 12% | 16% (inactive) |
| N#Cc1c(N)sn(-c2ccccc2)c1=S | 11.5% | 102% (active) |
| Cc1ccc(NC(=O)Nc2ccc3c(c2)C(=O)NC3=O)cc1 | 14% | 9% (inactive) |
| O=C(Nc1ccc(N2CCCCCC2)cc1)c1ccncc1 | 26.5% | 62% (inactive) |
| O=C1Cc2ccccc2C(=O)N1 | 7% | 99.5% (active) |
| O=C(c1cc(-c2ccccc2)nn1-c1ccccc1)N(C1CC1)C1CCS(=O)(=O)C1 (stereo not drawn) | 2% | 7% (inactive) |

| Structure (SMILES) | inhibition [1] | inhibition [2] |
| --- | --- | --- |
| CCN(CC)S(=O)(=O)c1ccc2c(c1)nc(CCC(=O)N1CCN(c3ccccc3)CC1)n2CC | 10.5% | 17% (inactive) |
| CN1/C(=C2\C=NN(C)P2(=O)Nc2ccccc2)C(C)(C)c2ccccc21 (stereo not drawn) | 5% | 14.5% (inactive) |
| CCCCn1ccnc1C(=O)c1ccc(S(=O)(=O)N2CCCC2)cc1 | 1% | 8% (inactive) |
| O=CN1CCN(C(=S)Nc2ccc(Cl)cc2Cl)CC1 | 9% | -3% (inactive) |
| CC(Sc1ccccc1F)C(=O)Nc1ccc(S(N)(=O)=O)cc1 (stereo not drawn) | 1% | 9.5% (inactive) |
| CCn1c(CCC(=O)N2CCN(c3ccccn3)CC2)nc2cc(S(N)(=O)=O)ccc21 | -0.5% | 98% (active) |
| NC(=S)Cc1nc2ccccc2[nH]1 | 27% | 98% (active) |
| Nn1cc(-c2ccccc2)[nH]c1=S | 52% | 104% (inactive) |
| Cc1cc(C(=O)Cn2cnc3sccc3c2=O)c(C)n1C1CC1 | 8.5% | 16.5% (inactive) |
| N#CCC(=O)Nc1ccc(C(=O)NCc2ccccc2)cc1 | 21.5% | 29.5% (inactive) |
| CS(=O)(=O)CCC1NC(=O)NC1=O (stereo not drawn) | 2.5% | 10.5% (inactive) |
| CCCCN1C(=O)CC(C(=O)O)C1c1ccc(OC)cc1 (stereo not drawn) | 3% | -3.5% (inactive) |
| O=C(O)c1sc2sccc2c1Cl | -1.5% | 8.5% (inactive) |
| COc1cc(OC)c(OC)cc1CNC(=O)CCc1c(C)noc1C | 0% | 11% (inactive) |
| CCCn1c(SCCCC(=O)c2cccs2)n[nH]c1=O | -0.5% | 5.5% (inactive) |
| CC(=O)Nc1cccc(C(=O)Nc2ccc(N3CCCCC3)cc2)c1 | 7% | 83.5% (active) |
| N#CC1=C(N)N(c2ccccc2)C(=O)C1 | 0% | -10.5% (inactive) |
| CC(C)c1nc(C#N)c(NCc2cccnc2)o1 | 16.5% | 31% (inactive) |
| Cn1c(CC(N)=S)nc2ccccc21 | 17% | 92.5% (active) |
| S=C(c1ccc(-c2ccccc2)o1)N1CCN(c2ccccc2)CC1 | 13.5% | 97.5% (active) |
